Values without a mark were called inactive. Activity calls are given as the source filed them. How the calls were made is not given here.
assay: xanthine oxidase inhibitors, late-stage follow-up, NOX1 inhibitor project, biochemical, IC50, set 2 (AID 435009); details: Xanthine oxidase enzyme assay, ROS/superoxide detection

Row | SMILES | IC50
1 | CSc1ccc(NC(=O)Nc2ccc(N(C)C)cc2)cc1 | 1.2 µM (active)
2 | COc1cc(-c2nc(-c3ccccc3)c(-c3ccccc3)[nH]2)ccc1O | 0.01 µM (active)
3 | CN(C)c1ccc(NC(=O)Nc2ccc(OCc3ccccc3)cc2)cc1 | 1.3 µM (active)
4 | Cc1cc(Cl)ccc1NC(=S)NNC(=S)Nc1ccc(F)cc1 | 3.3 µM (active)
5 | CN(C)c1ccc(/C=N/Nc2c(Cl)cncc2Cl)cc1 | > 5 µM
6 | FC(F)(F)c1ccc2c(c1)Nc1ccccc1S2 | 5 µM (active)
7 | COc1cc(-c2nc(-c3ccccc3)c(-c3ccccc3)[nH]2)cc(OC)c1O | 0.9 µM (active)
8 | Fc1ccc(NC(=S)NNC(=S)Nc2ccccc2)cc1 | 0.5 µM (active)
9 | Oc1c(Br)cc(/C=N/Nc2c(Cl)cncc2Cl)cc1Br | > 5 µM
